Experimental data as given in article PMC7826789 (International Journal of Molecular Sciences, 2021).

Experiments:
Conditions in all cases: Compound Concentration (nM):1000
[1] = system: PLK3
[2] = system: PLK4
[3] = system: PRKCD
[4] = system: PRKCE
[5] = system: PRKCH
[6] = system: PRKCI
[7] = system: PRKCQ
[8] = system: PRKD1
[9] = system: PRKD2
[10] = system: PRKD3
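Also: KINOMEscan scanMAX binding as percent activity remaining versus control; lower means stronger binding.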

## NS(=O)(=O)c1ccc(N/N=C2\C(=O)Nc3ccc(C(=O)NCc4ccncc4)cc32)cc1 [GW300657X]
[1]
  Percent Control: 83%
[2]
  Percent Control: 39%
[3]
  Percent Control: 100%
[4]
  Percent Control: 97%
[5]
  Percent Control: 96%
[6]
  Percent Control: 80%
[7]
  Percent Control: 100%
[8]
  Percent Control: 100%
[9]
  Percent Control: 94%
[10]
  Percent Control: 85%

## Cl.O=S1CCN(Cc2ccc(-c3ccc4ncnc(Nc5ccc(OCc6ccccc6)c(F)c5)c4c3)o2)CC1 [GW576924A]
[1]
  Percent Control: 100%
[2]
  Percent Control: 100%
[3]
  Percent Control: 100%
[4]
  Percent Control: 91%
[5]
  Percent Control: 100%
[6]
  Percent Control: 100%
[7]
  Percent Control: 100%
[8]
  Percent Control: 100%
[9]
  Percent Control: 100%
[10]
  Percent Control: 100%

## Cl.c1ccc(Cc2nc3ccc(Nc4ncnc5ccccc45)cc3[nH]2)cc1 [GR269666A]
[1]
  Percent Control: 100%
[2]
  Percent Control: 100%
[3]
  Percent Control: 100%
[4]
  Percent Control: 78%
[5]
  Percent Control: 100%
[6]
  Percent Control: 100%
[7]
  Percent Control: 88%
[8]
  Percent Control: 100%
[9]
  Percent Control: 100%
[10]
  Percent Control: 100%

## NS(=O)(=O)c1ccc(N/N=C2\C(=O)Nc3ccc(-c4cnco4)cc32)cc1 [GW276655]
[1]
  Percent Control: 76%
[2]
  Percent Control: 60%
[3]
  Percent Control: 75%
[4]
  Percent Control: 100%
[5]
  Percent Control: 100%
[6]
  Percent Control: 54%
[7]
  Percent Control: 81%
[8]
  Percent Control: 100%
[9]
  Percent Control: 94%
[10]
  Percent Control: 100%

## CCS(=O)(=O)c1ccc(OC)c(Nc2ncc(-c3cccc(OC)c3)o2)c1 [GW580509X]
[1]
  Percent Control: 94%
[2]
  Percent Control: 50%
[3]
  Percent Control: 100%
[4]
  Percent Control: 62%
[5]
  Percent Control: 100%
[6]
  Percent Control: 100%
[7]
  Percent Control: 100%
[8]
  Percent Control: 100%
[9]
  Percent Control: 100%
[10]
  Percent Control: 100%

## CN(C)c1cc2c(Nc3ccc4c(cnn4Cc4ccccc4)c3)ncnc2cn1 [GW282974X]
[1]
  Percent Control: 100%
[2]
  Percent Control: 66%
[3]
  Percent Control: 100%
[4]
  Percent Control: 100%
[5]
  Percent Control: 97%
[6]
  Percent Control: 88%
[7]
  Percent Control: 100%
[8]
  Percent Control: 100%
[9]
  Percent Control: 95%
[10]
  Percent Control: 89%

## COc1ccc(COc2ccc(Cc3cnc(N)nc3N)cc2OC)cc1 [GW632580X]
[1]
  Percent Control: 97%
[2]
  Percent Control: 72%
[3]
  Percent Control: 71%
[4]
  Percent Control: 100%
[5]
  Percent Control: 100%
[6]
  Percent Control: 88%
[7]
  Percent Control: 79%
[8]
  Percent Control: 100%
[9]
  Percent Control: 100%
[10]
  Percent Control: 100%

## O=C1Nc2ccc(C(=O)c3ccco3)cc2C1=Cc1cc(Cl)c(O)c(Cl)c1 [GW406108X]
[1]
  Percent Control: 37%
[2]
  Percent Control: 63%
[3]
  Percent Control: 100%
[4]
  Percent Control: 100%
[5]
  Percent Control: 100%
[6]
  Percent Control: 100%
[7]
  Percent Control: 100%
[8]
  Percent Control: 100%
[9]
  Percent Control: 100%
[10]
  Percent Control: 100%

## COc1cccc(-c2c[nH]c3c(N/N=C/c4ccncc4)ncnc23)c1 [GW814408X]
[1]
  Percent Control: 100%
[2]
  Percent Control: 96%
[3]
  Percent Control: 100%
[4]
  Percent Control: 100%
[5]
  Percent Control: 100%
[6]
  Percent Control: 30%
[7]
  Percent Control: 100%
[8]
  Percent Control: 100%
[9]
  Percent Control: 100%
[10]
  Percent Control: 91%

## NS(=O)(=O)c1ccc(Nc2ncc(-c3ccccc3)o2)cc1 [GW572399X]
[1]
  Percent Control: 86%
[2]
  Percent Control: 100%
[3]
  Percent Control: 100%
[4]
  Percent Control: 100%
[5]
  Percent Control: 100%
[6]
  Percent Control: 100%
[7]
  Percent Control: 100%
[8]
  Percent Control: 100%
[9]
  Percent Control: 100%
[10]
  Percent Control: 61%
